Data on 50 molecules can be found in PubChem BioAssay AID485364 (National Center for Advancing Translational Sciences (NCATS), 2010).

The whole screen tested about 360,000 compounds, of which about 11,000 (3.1%) were called active. Roughly 4% stayed inconclusive and do not appear here. For the sample, actives were picked, then their nearest neighbours and some compounds at random. Unmarked numbers belong to inactive results. The call rests on the fitted dose curve; in most records, active means well fitted inhibition curve with a large enough effect; inconclusive means small, poorly fitted or top-dose-only effect; inactive means no such curve, though single readings can be large or run the other way.
On the % scale 0 is the no-effect control and ±100 the full control effect; potency means the concentration at half of the fitted maximal effect.

In this test the target is Schistosoma mansoni thioredoxin glutathione reductase (TGR) (UniProt Q962Y6). In words: qHTS Assay for the Inhibitors of Schistosoma Mansoni Peroxiredoxins. Further: nearly all actives have a fitted effect of over 60% in size. The note with it: purified TGR, DTNB reduction, TNB absorbance 405 nm; series mostly up to 114 µM; activity change, negative = inhibition: at the top concentration. The text has this:
Schistosomiasis is a major neglected tropical disease that currently affects over 200 million. It is caused by different species of flatworms, such as Schistosoma mansoni. Over the last century, drugs to treat the disease have evolved from potassium antimonyl tartrate, artemisinin, oxamniquine, to praziquantel, with praziquantel remaining the universally-used single drug of choice over the past three decades. However, transmission rates have changed little with praziquantel, and there is evidence for the development of drug resistant parasites. Because there is currently no suitable alternative therapy available, there is an urgent need to identify new targets and drugs for schistosomiasis treatment. Thioredoxin glutathione reductase (TGR), one uniquely positioned S. mansoni enzyme, has been identified as a major component of the worms' distinct and compressed antioxidant "firewall". TGR is a multifunctional enzyme that catalyzes the interconversion between reduced and oxidized forms of both glutathione (GSH) and thioredoxins, thus making it an attractive new antiparasitic target. Recently, a quantitative high-throughput screen of the NIH Molecular Libraries Small Molecule Repository (MLSMR, ~71K at the time of the screen in 2007) was performed using an assay that targeted both TGR and peroxiredoxin2 (Prx2, an H2O2-reducing enzymatic component of the S. mansoni redox "firewall") by following the decrease of NADPH fluorescence. […] Additional mechanistic link between exogenous NO donation and parasitic injury for the oxadiazole-2-oxide class of compounds was also expanded and better defined. Although the screen addressed both TGR and Prx2, the assay required post-screen target deconvolution for further characterization of the actives. In addition, the fluorescence assay was also subject to fluorescence interference from compound library members. We have developed a 1536-well-based kinetic HTS assay to address TGR alone. The assay followed the reduction of 5, 5'-dithiobis (2-nitrobenzoic acid) (DTNB) (Ellman's reagent) by NADPH and measured the increase in absorbance at 412 nm of the reaction product, TNB. […] This assay format can be used to screen the current MLSMR collection (with >300K compounds available) to find novel TGR inhibitors. Furoxan is a good choice to serve as a positive control in the primary HTS assay.
Three microliters of reagents (100 uM NADPH and 20 nM TGR or 100 uM NADPH as no-enzyme control) were dispensed into 1,536-well black clear-bottomed plates. Compounds (23 nL) were transferred via Kalypsys pin tool equipped with 1536-pin array (10 nL slotted pins, V&P Scientific, San Diego, CA). The plates were then be incubated for 15 min at room temperature, and 1 uL aliquot of 500 uM NADPH were added, immediately followed by a 1 uL aliquot of 15 mM DTNB to start the reaction. The plate was transferred to a ViewLux high-throughput CCD imager (Perkin-Elmer, Wellesley, MA) where kinetic measurements of the TNB absorbance were acquired using a 405 excitation filter. Throughout the screen, reagent bottles and all liquid lines were made light-tight to minimize reagent degradation. All screening operations were performed on a fully integrated robotic system (Kalypsys, San Diego, CA) containing one RX-130 and two RX-90 anthropomorphic robotic arms (Staubli, Duncan, SC). Library plates were screened starting from the lowest and proceeding to the highest concentration, and a "double-dipping" step of the highest concentration was required to access higher concentrations of compounds. Vehicle-only plates, with DMSO being pin-transferred to the entire column 5-48 compound area, were inserted uniformly at the beginning and the end of each library in order to monitor for and record any shifts in the background, which can be affected by reagent dispensers or loss in enzyme activity overtime. […]
For the molecule `COc1ccc2c(c1)Cc1sc(NC(=O)c3ccccc3Br)nc1-2`, the “activity change, negative = inhibition” value was -24.5%.

For `CCNC(=S)Nc1cccc(Cl)c1C`, the “activity change, negative = inhibition” value is -10.8%.

For the molecule `CSc1nn(Cc2cccc(C)c2)c(N)c1S(=O)(=O)c1ccccc1`, the “activity change, negative = inhibition” value was 12.3%.

As to `Cn1nc(-c2ccccc2)c(CO)c1Sc1ccccc1`, the “activity change, negative = inhibition” value was -3.58%.

Regarding `COc1ccc(NC2=CC(=S)NC(C)(C)C2)cc1`, the Potency is 35.5 µM (active).

With `Cc1ccc(CNC(=O)CCc2c(C)nc3nc(CNC(=O)OC(C)(C)C)nn3c2C)cc1`, the “activity change, negative = inhibition” value was -4.1%.

For `Cc1occc1C(=O)NNC(=S)NCC(C)C`, the “activity change, negative = inhibition” value was -10.8%.

Regarding `O=C(Nc1ccc(-c2nc3cc(NC(=O)c4ccccc4Cl)ccc3o2)cc1)c1ccccc1Cl`, the “activity change, negative = inhibition” value was 2.81%.

Take `Cc1ccc2oc(=O)c3cnn(CC(=O)NCc4ccccc4Cl)c3c2c1`: the “activity change, negative = inhibition” value was -4.87%.

Take `CS(=O)(=O)c1ccc2c(c1)SC1=NC(=O)/C(=C/c3ccco3)C(=N)N12`: the Potency is 20 µM (active).

As for `CC(C)c1ccc2oc(-c3cc(NC(=O)c4cccs4)ccc3Cl)nc2c1`, the “activity change, negative = inhibition” value is -0.467%.

On to `O=C(CC(c1cccs1)N1Cc2ccccc2C1=O)Nc1ccc(F)cc1F` (stereo not given), for which the “activity change, negative = inhibition” value is -8.15%.

On to `CN1C(=O)/C(=N/OC(=O)c2ccccc2Br)c2ccccc21`, for which the Potency is 12.6 µM (active).

Consider `COc1cccc(OCCn2c(-c3ccc(Br)cc3)nc3ccccc3c2=O)c1`, for which the “activity change, negative = inhibition” value is -2.8%.

As for `CC(=O)CCS(=O)(=O)c1ccc(C)c(C)c1`, the Potency was 50.1 µM (active).

In the case of `Cc1ccc2oc(C(=O)Nc3ccc(S(=O)(=O)N4CCCCCC4)cc3)cc(=O)c2c1`, the “activity change, negative = inhibition” value is 4.12%.

As to `O=C(O)CN(Cc1ccco1)S(=O)(=O)c1ccccc1`, the “activity change, negative = inhibition” value is -3.68% [at 11.4 µM].

Consider `Cc1ccc(S(=O)(=O)n2nc(-c3ccc(Cl)cc3)nc2NCc2ccccc2)cc1`, for which the “activity change, negative = inhibition” value was 7.22%.

As for `CN(c1ccccc1)S(=O)(=O)c1ccc(Cl)c(C(=O)OCC(=O)NCc2ccco2)c1`, the Potency was 22.4 µM (active).

On to `CCc1nc(-c2cc(S(=O)(=O)N3CCN(c4ccc(OC)cc4)CC3)ccc2OC)no1`, for which the “activity change, negative = inhibition” value was 3.63%.

Consider `COc1ccccc1NC(=O)C1=C(C)Nc2nc(SCC(=O)c3ccc(C)cc3)nn2C1c1ccccc1C` (stereo not given), for which the “activity change, negative = inhibition” value was 7.49%.

Consider `Cc1ccccc1CN1CCNC(=O)C1CC(=O)NCCC1=CCCCC1` (stereo not given), for which the “activity change, negative = inhibition” value was -11.2%.

As to `O=C(NCc1ccc2c(c1)CCN2C(=O)c1ccccc1)Nc1cc(F)ccc1F`, the “activity change, negative = inhibition” value was -1.99%.

For the molecule `C[C@H]1CCC(=O)N([C@H](CSc2ccccc2)Cc2ccccc2)CC1`, the “activity change, negative = inhibition” value was -20%.

Consider `CC(=O)N1CCN(CC(C)(C)NS(=O)(=O)c2ccc(C)cc2)CC1`, for which the “activity change, negative = inhibition” value was -16.5%.

`NS(=O)(=O)c1ccc(NC(=O)COc2ccc(S(=O)(=O)NC3CCCCC3)cc2)cc1`: the “activity change, negative = inhibition” value is 4.88%.

`Cc1nn(Cc2ccc(F)cc2)c(C)c1NC(=O)c1cc(CC(C)C)on1`: the “activity change, negative = inhibition” value was 0.928%.

Take `C=CCn1c(SCC(=O)NCC2CCCO2)nc2sc(C)c(C)c2c1=O` (stereo not given): the “activity change, negative = inhibition” value is 4.37%.

With `COc1ccc(C(=O)C2CN(C)CC2C(=O)c2ccc(OC)cc2)cc1` (stereo not given), the “activity change, negative = inhibition” value is -1.68%.

Turning to `COc1ccc(C(=O)COC(=O)CNC(=O)c2cccs2)cc1Br`, the “activity change, negative = inhibition” value was -32.3%.

For the molecule `CC(=O)c1ccc(NC(=O)CSc2nc(-c3ccccc3F)nc3c2c(=O)n(C)c(=O)n3C)cc1`, the “activity change, negative = inhibition” value is -9.4%.

As for `COc1ccc(OC)c(CCNC(=O)CCCn2c(=O)c3cccn3c3cccnc32)c1`, the “activity change, negative = inhibition” value was 1.8%.

On to `Cc1ccc(N(C)C(=O)C2CCN(S(=O)(=O)c3ccc4c(c3)CCCN4C(=O)C3CCC3)CC2)cc1`, for which the “activity change, negative = inhibition” value is -0.86%.

`Cc1cccc(N2CCN(C(=O)c3cc4c(=O)oc5ccccc5c4s3)CC2C)c1` (stereo not given): the “activity change, negative = inhibition” value is 4.3%.

In the case of `CCCn1c2ccccc2c2cnn(CC(=O)N(CC)c3cc(C)ccc3C)c(=O)c21`, the “activity change, negative = inhibition” value is 3.15%.

In the case of `Cc1ccc(/C=C/C(=O)Nc2ccc([N+](=O)[O-])c(NC(=O)/C=C/c3ccc(C)o3)c2)o1`, the Potency was 22.4 µM (active).

Consider `CCN(CC)c1ccc(NC(=O)CN2C(=O)c3cccnc3Oc3ccc(Cl)cc32)c(C)c1`, for which the “activity change, negative = inhibition” value was 3.43%.

As for `CN1CCc2nc(SC(C(=O)O)c3ccccc3)c(C#N)c(-c3cccs3)c2C1` (stereo not given), the Potency is 39.8 µM (active).

For `COc1ccc(NC(=S)NC2CCS(=O)(=O)C2)cc1` (stereo not given), the “activity change, negative = inhibition” value was -28.9%.

For the molecule `CC(C)(C)NC(=O)CSc1nc(-c2ccc(F)cc2)cc(C(F)(F)F)n1`, the “activity change, negative = inhibition” value is 3.3%.

`CC[N+](C)(CC)CCC[n+]1c(-c2ccccc2)c2cc(N)ccc2c2ccc(N)cc21`: the Potency is 39.8 µM (active).

In the case of `CCNCCC(=O)N1c2ccccc2Sc2ccc(NC(=O)OCC)cc21`, the “activity change, negative = inhibition” value is -0.642%.

Regarding `COC(=O)c1scc(-c2ccccc2)c1S(=O)(=O)Nc1ccccc1`, the “activity change, negative = inhibition” value was 20.7%.

For the molecule `COc1ccc(Cl)cc1S(=O)(=O)N1CCN(CC(=O)C(C)(C)C)CC1`, the “activity change, negative = inhibition” value is -27.4%.

As to `CCC(=O)N1CCc2cc(CNS(=O)(=O)c3ccc(Br)s3)ccc21`, the “activity change, negative = inhibition” value was 2.77%.

On to `Cc1ccc(S(=O)(=O)NCCC(=O)Nc2ccc(C)c(Cl)c2)cc1C`, for which the “activity change, negative = inhibition” value was 4.29%.

In the case of `Cc1ccc(CNS(=O)(=O)c2ccc(-c3cc(C(F)(F)F)on3)s2)cc1`, the “activity change, negative = inhibition” value is 6.71%.

For the molecule `Cc1nnc(SCC(N)=O)n1CC1CCCO1` (stereo not given), the “activity change, negative = inhibition” value is 2.09%.

Consider `O=C1CCCCC1C(=O)c1ccccc1` (stereo not given), for which the “activity change, negative = inhibition” value is -13.6%.

Regarding `CCOc1ccc(Nc2ncnc3scc(-c4ccc(OC)cc4)c23)cc1`, the “activity change, negative = inhibition” value is 11.5%.
